In PubChem BioAssay AID624330 (Southern Research Specialized Biocontainment Screening …, 2012):
Where “and” joins values, the source holds several entries; their conditions need not be identical. Identical values can stand only once. Screen size: about 340,000 compounds; about 2,100 (0.62%) were called active.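 How the source made its calls: active means first-screen hits whose inhibition reached a set limit at any dose in the follow-up dose series; inconclusive means inhibition above the set first-screen limit but never retested; inactive means the rest.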 Only a sample is shown. Entries with a potency or affinity are not part of this list.

The compounds below were run against Rac GTPase-activating protein 1 (Homo sapiens) (UniProt Q9H0H5) (assay: blockers of MgcRacGAP-driven Rac1 GTP hydrolysis – biochemical, ADP Hunter fluorescence, primary and confirmatory, confirmation (AID 624330;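 further: fluorescence reports GDP produced by GAP-driven GTP hydrolysis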)). Settings: MgcRacGAP-stimulated Rac1 GTP hydrolysis, at 30 µM, hits give high values, GST-tagged Rac1 F28L mutant substrate.
Chain of Rac GTPase-activating protein 1 (Homo sapiens) (Q9H0H5 whole entry, looked up): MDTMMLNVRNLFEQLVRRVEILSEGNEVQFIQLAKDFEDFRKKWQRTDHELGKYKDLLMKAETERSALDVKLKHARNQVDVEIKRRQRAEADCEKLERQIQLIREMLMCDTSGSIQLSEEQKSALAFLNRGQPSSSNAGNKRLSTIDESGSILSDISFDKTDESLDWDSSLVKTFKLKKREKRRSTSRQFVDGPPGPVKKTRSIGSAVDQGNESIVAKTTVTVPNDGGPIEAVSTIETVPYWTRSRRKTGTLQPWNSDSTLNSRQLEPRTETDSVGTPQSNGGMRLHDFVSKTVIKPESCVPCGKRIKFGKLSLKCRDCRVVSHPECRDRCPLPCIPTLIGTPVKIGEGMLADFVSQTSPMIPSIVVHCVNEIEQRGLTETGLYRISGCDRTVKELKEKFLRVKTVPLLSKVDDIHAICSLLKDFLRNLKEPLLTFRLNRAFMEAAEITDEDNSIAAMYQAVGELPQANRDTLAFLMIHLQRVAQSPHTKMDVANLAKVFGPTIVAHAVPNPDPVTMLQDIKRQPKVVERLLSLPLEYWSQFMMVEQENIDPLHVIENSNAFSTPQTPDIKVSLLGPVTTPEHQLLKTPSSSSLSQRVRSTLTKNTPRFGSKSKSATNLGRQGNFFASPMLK

inhibition, inactive:
CC1NC(=O)c2cc3ccccc3cc2-n2c1nc1cc(Cl)ccc1c2=O (configuration not stated) 9.82%, CC(Oc1ccc(Cl)cc1)C(=O)Nc1ccccc1N1CCOCC1 (configuration not stated) 2.3%, NN1C(=O)/C(=C2/Sc3ccccc3N2CCCS(=O)(=O)O)SC1=S 12.5%, CCN1/C(=C2/SC(=S)NC2=O)Sc2ccccc21 1.71%, CCOC(=O)N1CCN(S(=O)(=O)c2c(C)nc3sccn3c2=O)CC1 8.06%, COc1ccc(C=C2CS(=O)(=O)CC(=Cc3ccc(OC)cc3)C2=O)cc1 8.37%, O=C1/C(=C\c2ccc([N+](=O)[O-])cc2)CCc2ccccc21 2.14%, O=[N+]([O-])c1ccc(N2CCN(S(=O)(=O)c3ccc(Cl)c(Cl)c3)CC2)cc1NCCN1CCOCC1 -6.11%, COc1ccc2o/c(=N\O)c(C(=O)Nc3ccc(C)cc3)cc2c1 6.76%, COc1ccccc1NC(=O)c1cc2ccc(O)cc2o/c1=N\O 16.6%, CCOC(=O)C1=CN(Cc2cccc(-c3ccc(F)cc3)c2)S(=O)(=O)N(C)C1C (configuration not stated) 8.9%, Cc1cc(C)nc(Nc2ccc(Cl)cc2C)n1 4.71%, Cc1nc2sc(C(c3cccs3)N3CCC4(CC3)OCCO4)c(O)n2n1 (configuration not stated) 1.65%, Cc1cc(C)c2ccc(=O)n(CC(=O)N/N=C/c3ccccc3Cl)c2n1 5.91%, COc1cc2[nH]c3ccccc3c2cc1C -5.8%, Cc1ccc(C)c2c1[nH]c1ccccc12 10.6%, Cc1ccc(C(C)C)c(OC/C(O)=C(\C#N)c2nc3ccccc3[nH]2)c1 6.88%, CC1(C)C(c2ccccc2)=[N+]([O-])C2(CCCCC2=O)N1O (configuration not stated) 1.13%, CCOC(=O)C1CCN(S(=O)(=O)CCNC(=O)c2ccc(F)cc2)CC1 6.46%, O=S(=O)(O)c1cc(O)ccc1O 4.04%, O=S(=O)(O)c1cccc2c(N=Nc3ccc(O)c4ncccc34)cccc12 18.4%, O=[N+]([O-])c1ccc(N=Nc2ccc(O)cc2O)cc1 7.64%, Oc1ccc(N=Nc2ccc(Br)cc2)c(O)c1 12.2%, O=C(Cc1ccc(F)cc1)NC(Cc1c[nH]c2ccccc12)C(=O)O (configuration not stated) -3.39%, Cc1c(Cl)cnc(NC(=O)CSc2nnnn2C)c1Cl 3.41%, OCCN1CCN(CCCN2c3ccccc3Sc3ccc(Cl)cc32)CC1 31.9%, CC(=O)c1ccc2c(c1)N(CCCN(C)C)c1ccccc1S2 12.4%, CN(C)CCCN1c2ccccc2Sc2ccc(Cl)cc21 22% and 17.9%, CN1CCN(CCCN2c3ccccc3Sc3ccc(C(F)(F)F)cc32)CC1 7.89% and 12.7% and 6.18%, CNc1ccc(/C=C/C(=O)c2cccc3ccccc23)cc1[N+](=O)[O-] 1.28%, CCN(C(=O)COC(=O)/C=C/c1c(C)nn(-c2ccccc2)c1C)C1CCS(=O)(=O)C1 (configuration not stated) 5.67%, CC(=O)c1ccc(NC(=O)CN2CCN(c3ccccc3)CC2)cc1 5.48%, COc1ccc2[nH]c3c(=O)n(CCCCC(=O)N4CCCC4)c(=S)[nH]c3c2c1 23.1%, COc1ccc2[nH]c3c(=O)n(Cc4ccc(C(=O)N5CCCCCC5)cc4)c(=S)[nH]c3c2c1 6.08%, COc1ccc2[nH]c3c(=O)n(Cc4ccc(C(=O)N5CCCC5)cc4)c(=S)[nH]c3c2c1 4.08%, CC[C@H](C)NC(=O)CCCCCn1c(=S)[nH]c2c([nH]c3ccc(OC)cc32)c1=O 3.32%, CC(C)(CO)CNC(=O)CCc1nnc(-c2ccc(-c3ccccc3)cc2)o1 9.2%, CC(OC(=O)c1ccc(-c2ccc(O)cc2)cc1)C(=O)NC1CCCCC1C (configuration not stated) 8.27%, CC(C)CN1CCC(Oc2cccc(C(=O)NCCc3ccccc3)c2)CC1 11.2%, CC(=O)c1sc(NC(=O)c2cccc(N3C(=O)CCC3=O)c2)nc1-c1ccccc1 2.55%, C[C@@H]1CN([C@@H](C)CO)C(=O)CCCn2nncc2CO[C@H]1CN(C)S(=O)(=O)c1ccc2c(c1)OCCCO2 7.05%, Cc1ccc([C@@H]2C[C@H]3[C@@H](CN2S(=O)(=O)c2ccc(Cl)cc2)C(=O)C[C@@H](c2ccccc2)N3S(=O)(=O)c2ccc(C)cc2)cc1 17.6%, Cc1ccc(C2/C=C\CC(NC(=O)OCC3c4ccccc4-c4ccccc43)CC(=O)N2Cc2ccccc2)cc1 (configuration not stated) 7.21%, Cc1c(-c2ccccc2)cn2c1-c1ccc(C)n1CC2 5.62%, CCCC1=[N+](CC(C)=O)CCn2c(C)ccc21 -4.62%, COc1cc2c(cc1NC(=O)CSc1nc3cc(Cl)ccc3s1)oc1ccccc12 5.98%, CCc1ccc(-c2nn(Cc3ccccc3)cc2C(=O)NCC2CCCO2)cc1 (configuration not stated) 0.77%, CC(=O)Nc1ccc(/C=N/NC(=O)c2cc(-c3ccco3)nc3ccccc23)cc1 6.26%, O=C(N/N=C/c1cccc(F)c1)c1cc(-c2ccco2)nc2ccccc12 7.31%, CSc1nc(C)c(C(=O)C[n+]2ccccc2)cc1C#N 5.97%, FC(F)(F)c1cccc(N2CCN(Cc3ccoc3)CC2)c1 9.97%, COc1ccc(-n2c(=S)[nH]c3cc(C(=O)O)ccc3c2=O)cc1 1.88%, Cc1cc(N=Nc2c(O)c3ccccc3[nH]c2=O)ccc1N=Nc1ccc(C(=O)N(C)C)cc1 6.51%, Cc1ccc(N=Nc2ccc(N)cc2C)c(S(N)(=O)=O)c1 13.8%, COc1ccc(OC)c(N)c1 18.5%, COc1ccc(N=Nc2ccc(N)nc2N)cc1 18.6%, COc1cc(S(N)(=O)=O)c(OC)cc1N 7.46%, COc1ccc(C(=O)c2ccc(OC)c(N)c2)cc1N 4.59%, CCCNS(=O)(=O)c1ccc(CCC(=O)NCCc2ccc(OC)c(OC)c2)cc1 1.4%, NC(N)=NC1=NC(=O)/C(=C/c2ccccc2-n2cccn2)S1 10.9%, CC1(C)CC(=O)C(C=Nc2ccc(NC3=C(C#N)C(=O)CC(C)(C)C3)cc2)=C(O)C1 7.44%, CC(/C=N/O)Cc1ccc2c(c1)OCO2 (configuration not stated) 2.11%, COc1ccc(C2C(C(=O)NCc3ccco3)c3ccccc3C(=O)N2C)cc1 (configuration not stated) 0.04%, CC1=C(C(=O)N(C)C)CC(CC(=O)NC2CCCC2)C(=O)N1CCC1=CCCCC1 (configuration not stated) 14.5%, O=C(CNC(=O)c1ccccc1Br)N/N=C/c1cccs1 0.32%, CCCC(=O)Nc1ccc2c(c1)c1ccccc1n2CC 10.5%, CCn1c2ccccc2c2cc(NC(=O)CC(C)=O)ccc21 8.51%, COc1cccc(CNCc2ccc(OC)cc2OC)c1 22.9%, CCn1c2ccccc2c(=O)c2ccccc21 5.08%, CCn1c2ccccc2c2cc(CC(N)=O)ccc21 8.07%, CCn1c2ccccc2c2cc(NC(C)=O)ccc21 6.13%, COc1ccc(CNCc2ccc3ccccc3c2)c(OC)c1 28.9%, CCn1c2ccccc2c2cc(CNCCCN3CCOCC3)ccc21 20.3%, CC1=CC(C)(C)NC(=S)N1c1cccc2ccccc12 12.8%, O=C(O)CSc1nnc(Nc2ccccc2)n1-c1ccccc1 1.56%, COc1ccc(/C=C2\SC(=S)N(CC(=O)OCC(=O)Nc3ccc(C)cc3Cl)C2=O)cc1 1.09%, CN1C[C@@H]2[C@@H]3C(=O)N(Cc4ccccc4)C(=O)[C@@H]3[C@](C)(C1=O)N2C(=O)c1ccc(Br)cc1 5.77%, CCC(C(=O)OCC(=O)c1ccc(OC)cc1OC)c1ccccc1 (configuration not stated) 5.77%, COc1ccccc1C(=O)NC(=O)COC(=O)c1nc(Cl)ccc1Cl 8.9%, Cc1cc(F)ccc1S(=O)(=O)N1CCCOC1CNC(=O)C(=O)NCc1ccc2c(c1)OCO2 (configuration not stated) 2.65%, CCOC(=O)c1ccc(NC(=O)CC2OCCN(CC)C2=O)cc1 (configuration not stated) 7.78%, CC(C)C(=O)Nc1cc(S(=O)(=O)Nc2cccc(Cl)c2)ccc1Cl 12.6%, CCCCc1c(C)c(C#N)c2nc3ccccc3n2c1Nc1c(C)n(C)n(-c2ccccc2)c1=O 8.78%, COc1ccc(/C=C/C(=O)OCC(=O)Nc2ccc3c(c2)OCO3)cc1 10.3%, COc1cc(/C=C/C(=O)OCC(=O)Nc2ccc3c(c2)OCCO3)ccc1OCC#N 5.37%, COc1cccc(/C=C/C(=O)OCC(=O)Nc2ccc3c(c2)OCO3)c1 13%, COc1cccc(/C=C/C(=O)OCC(=O)Nc2ccc3c(c2)OCCO3)c1 14.2%, CCOC(=O)CC1C(=O)NCCN1C(=S)NC(=O)c1ccccc1OC (configuration not stated) 3.14%, CCN(CC(=O)Nc1ccc(NC(C)=O)cc1)C(=O)c1cn(-c2ccccc2)nc1-c1cccs1 7.68%, COc1ccc(C)cc1NC(=O)NC1CC(=O)N(c2ccc3c(c2)OCCO3)C1 (configuration not stated) 10.3%, CC(/C=C/c1ccccc1)=N/O 4.32%, CCOc1ccc(/C=C\C(C)=N\O)cc1 8.33%
